Source: PubChem BioAssay (NCI)
Several values for one entry are separate records, joined by “and”; a condition that tells them apart may be missing. Equal values may be shown once. About 83,000 compounds went through this panel and 20% of them were active in at least one assay; those are over-represented in the sample as a whole.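 A percent growth of 40 corresponds to 60% growth inhibition; 0 means no net growth; -100 means all cells died. Active threshold: below 10.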 Activity calls are given as the source filed them.

test system: MDA-MB-468 breast; experiment: NCI-60 one-dose screen, 48 h (100 = growth as untreated, 0 = no growth, -100 = all killed); settings: 10 µM unless noted

SMILES	growth
O=C1[C@@H]2Cc3c([nH]c4ccccc34)[C@@H](c3ccc(Cl)cc3)N2C(=O)CN1C1CCN(Cc2ccccc2)CC1	49.5% (inactive)
Nc1ccc2c(c1)Cc1cc(N)c(Cl)cc1-2	80.4% (inactive)
CCn1cc(C(=O)O)c(=O)c2cc(F)c(N3CCNCC3)cc21	93.2% (inactive)
C=CC(=O)Nc1cccc(-c2nc(SC)nc(NCCN3CCOCC3)c2C#N)c1	97.8% (inactive)
O=C(N/N=C\c1cc(Br)ccc1O)c1ccncc1	24% (inactive)
CNC(=O)c1cc(Oc2ccc3nc(NC(=O)c4cc(C)cc(C)c4)sc3c2)ccn1	50.2% (inactive)
COc1cnc2c(c1)C(=O)c1c-2n(CCCNC2=NCCS2)c(=O)c2cc([N+](=O)[O-])ccc12	-39% (active)
C[N+](C)(CCCCCC[N+](C)(C)C1c2ccccc2-c2ccccc21)C1c2ccccc2-c2ccccc21	107% (inactive)
Clc1ccc2c(NCCCN3CCN(c4nc(-n5ccnc5)nc5ccccc45)CC3)ccnc2c1	106% (inactive)
COc1ccc(/C=C2/SC(=O)N(CC(=O)N3CCN(c4cc5c(cc4F)c(=O)c(C(=O)O)cn5C4CC4)CC3)C2=O)cc1	108% (inactive)
CN1C(=O)N(C)[C@H]2NC(NN)=N[C@H]21	101% (inactive)
COc1ccc(-c2[nH]ncc2-c2cc3c(c(OC)c2)OCC(=O)N3)cc1	-6.47% (active)
CS(=O)c1nccc(-c2c(-c3ccc(F)c(OCCc4ccc(F)cc4)c3)nc3sccn23)n1 (centres undefined)	-64.3% (active)
COc1cc(-c2nc3ccc(C)cc3[nH]2)ccc1OCC(=O)N=Nc1c(O)[nH]c2ccccc12	-85.9% (active)
C=C(C)[C@@H]1CC[C@]2(CN)CC[C@]3(C)[C@H](CC[C@@H]4[C@@]5(C)CCC(N)[C@@](C)(CO)[C@@H]5CC[C@]43C)[C@@H]12 (some centres undefined)	-86.6% (active)
O=C(Cn1c2ccccc2c2ccncc21)N/N=C/c1cc(O)c(O)c(O)c1	111% (inactive)
Cc1c2c(nn1C(=O)c1nn(-c3ccc(Cl)cc3)cc1O)-c1ccccc1CC2	13.9% (inactive)

SMILES	growth
COc1cc(OC)c2c(c1Cl)O[C@]1(C2=O)C(OCc2ccccc2)=CC(=O)C[C@H]1C	-4.52% (active)
Cn1cc(-c2nonc2-c2c[nH]c3ccccc23)c2cc(Br)ccc21	59.5% (inactive)
CCCCC1Nc2nc(SC)n(C)c(=O)c2CN(Cc2ccccc2)C1=O (centres undefined)	101% (inactive)
CCOC(=O)/C=C(/C)Sc1cc(O)c2ccccc2c1O	29.9% (inactive)
CCCCN1CCN(c2ccc3nc(-c4ccc5nc(-c6ccc(OC)c(OC)c6)[nH]c5c4)[nH]c3c2)CC1	-74.9% (active)
O=C1NC(=O)C(Cc2ccc(OCc3ccc(-c4cc(F)c(F)c(F)c4)cc3)cc2)S1 (centres undefined)	53.4% (inactive)
CCOC(=O)c1csc(-c2ccc(COC(=O)c3ccccc3)o2)n1	115% (inactive)
COc1cc2c(cc1OC)-c1ccc3cc4c(cc3c1N(CCCN(C)C)C2)OCO4	22.3% (inactive)
CCN(CC)CCNc1cc(-c2cccc(OC(F)(F)F)c2)nc2ccc(N3CCCC3)cc12	28.6% (inactive) and -38.3% (active) and 0.911% (active)
N=C(N)c1ccc(-c2ccc(-c3ccc(Cl)cc3)s2)s1	-71.2% (active)
C=CCn1c(SCC(=O)Nc2ccc(C(=O)/C=C/c3cccc([N+](=O)[O-])c3)cc2)nnc1-c1c[nH]c2ccccc12	81.9% (inactive)
CN(C)CCN1CCN(c2ncccc2C2Nc3ccccc3-n3cccc32)CC1 (centres undefined)	109% (inactive)
CCOC(=O)[C@@H](Cc1ccccc1)NC(=O)c1[nH]c2ccc(Cl)cc2c(=O)c1C	78% (inactive)
CCOC(=O)C1=C(COCCN)NC(C)=C(C(=O)OC)C1c1ccccc1Cl (centres undefined)	17% (inactive)
CO[C@H]1C[C@@H]2CC[C@@H](C)[C@@](O)(O2)C(=O)C(=O)N2CCCC[C@H]2C(=O)O[C@H]([C@H](C)C[C@@H]2CC[C@@H](OP(C)(C)=O)[C@H](OC)C2)CC(=O)[C@H](C)/C=C(\C)[C@@H](O)[C@@H](OC)C(=O)[C@H](C)C[C@H](C)\C=C/C=C/C=C/1C	39.9% (inactive)
O=C(Oc1ccc(Cl)cc1[N+](=O)[O-])Oc1ccc(Cl)cc1[N+](=O)[O-]	114% (inactive)
CCCCCOc1ccc(C(=O)/C(Br)=C/C(=O)O)cc1	89.2% (inactive)
